# ChEMBL document CHEMBL1157539, “Thousands of chemical starting points for antimalarial lead identification” (Nature, 2010)
# Tests used:
# Type in all cases: functional
# [1] = system: Plasmodium falciparum; experiment: GSK_TCMDC: Inhibition of Plasmodium falciparum 3D7 in whole red blood cells, using parasite LDH activity as an index of growth. Test compounds present at 2uM
# [2] = system: Plasmodium falciparum; experiment: GSK_TCMDC: Inhibition of Plasmodium falciparum Dd2 in whole red blood cells, using parasite LDH activity as an index of growth. Test compounds present at 2uM
# [3] = system: HepG2; experiment: GSK_TCMDC: Percent inhibition of human HepG2 cell line. Test compounds present at 10uM.
Structure (SMILES),Inhibition [1],Inhibition [2],Inhibition [3]
Cl.O=C(N[C@@H](Cc1cc(F)cc(F)c1)[C@H](O)CNCc1cccc(C(F)(F)F)c1)c1cc(C2CCCC2)cc(N2CCCC2=O)c1,95%,45%,37%
CCCN1CCC(NCc2cn(C)nc2-c2ccc(Oc3ccccc3)cc2)CC1,88%,44%,34%
CCc1c(C)nc2nc(Cc3cccc(F)c3)nn2c1N1CCN(c2ccccn2)CC1,100%,98%,0%
COc1ccc(S(=O)(=O)Nc2cc(C)cc(Br)c2OC)cc1N1CCN(C(=O)C(Cl)(Cl)Cl)CC1.Cl,91%,66%,9%
O=C(O)C(F)(F)F.c1ccc(CNCc2cccc(-c3csc(-c4nc5ccccc5[nH]4)c3)c2)cc1,100%,54%,24%
COc1cccc(Nc2nc(C)cc(NC3CCN(Cc4ccccc4)CC3)n2)c1,100%,46%,15%
COc1ccccc1CCNc1nc(C)cc(N[C@@H](CC(C)C)C(=O)NCCc2ccccc2)n1.O=C(O)C(F)(F)F,97%,81%,12%
C[C@@H](NC(=O)NC(CCN1CCC2(CC1)CN(S(C)(=O)=O)c1ccccc12)c1ccc(Cl)c(Cl)c1)c1ccccc1 (stereo partly specified),92%,88%,15%
Fc1ccc(Nc2ccnc3cc(-c4cccc(CN5CCCCC5)c4)ccc23)c(Cl)c1,91%,58%,3%
Br.COc1ccccc1CCCON1C(=N)N=C(N)NC1(C)C,95%,92%,68%
O=C(/C=C/c1ccc(C(F)(F)F)cc1)NCCCCCN1CCCN(C(=O)Nc2ccc(Cl)c(Cl)c2)CC1,100%,17%,89%
Cl.O=C(Nc1ccc(NC2=NCCN2)cc1)c1ccc(C(=O)Nc2ccc(NC3=NCCN3)cc2)cc1,91%,86%,15%
CC(Cc1ccc(C(=O)N2CCN(C(=O)c3ccc(CC(C)NCCc4cccc(Cl)c4)cc3)CC2)cc1)NCCc1cccc(Cl)c1 (stereo unspecified),100%,85%,99%
O=C(Nc1cccc(C(F)(F)F)c1)Nc1ccc(Cl)c(C(F)(F)F)c1,99%,99%,0%
CN(Cc1cccc(F)c1)C1CCN(c2cc(NC(=O)c3ccc(F)cc3)ccn2)C1.O=C(O)C(F)(F)F (stereo unspecified),83%,14%,7%
O=C(/C=C/c1ccccc1Cl)Nc1ccc(Br)c(OCCN2CCCCC2)c1.O=C(O)C(=O)O,99%,25%,11%
Cc1ccc(/C=C/C(=O)NC2CCC(N3CCC(c4ccccc4C)CC3)CC2)cc1C (stereo unspecified),100%,43%,12%
Cc1cccc2nc(-c3ccc(-c4cccc(NC(=O)Nc5ccccc5)c4)cc3)[nH]c12,100%,14%,18%
CC(C)(C)c1ccc(S(=O)(=O)Nc2ccccc2Cn2nc(N3CCNCC3)ccc2=O)cc1.O=C(O)C(F)(F)F,98%,97%,0%
C=CCn1c(Sc2ccc(C#N)c([N+](=O)[O-])c2)nnc1-c1ccc(OC)cc1,96%,74%,0%
Cc1noc(C)c1-c1ccc2c(Nc3ccccc3C(C)(C)C)c(C(=O)NCc3cccc4ccccc34)cnc2c1.Cl,96%,64%,4%
CN1CCC(C(=O)N(Cc2ccc(-c3ccc(CNCCc4ccccc4)cn3)cc2)C2Cc3ccccc3C2)CC1.O=C(O)C(F)(F)F,88%,97%,65%
CCCc1cc(=O)[nH]c(-n2nc(C)cc2NC(=O)c2cc3ccccc3o2)n1,90%,63%,39%
O=[N+]([O-])c1ccc2c(c1)c1ccccc1n2Cc1ccccc1O,93%,84%,0%
Cn1nc(-c2ccc(Cl)cc2)c2cc(C(=O)NCCN3CCOCC3)sc21,97%,29%,21%
CC[C@H](C)CNC(=O)c1ccnc(-c2ccc(CNCCCc3ccccc3)cc2)c1.O=C(O)C(F)(F)F,100%,84%,17%
CCN(CC)c1ccccc1CNC(=O)c1cc(Cl)c(N)cc1OC,97%,94%,6%
